“And” between values parts separate entries of the source, which are not always exact repeats. Identical values can stand only once.
Assay: reversal of MRP1-mediated doxorubicin resistance, pilot screen, H69AR cells, doxorubicin co-treatment (AID 601)
Details: H69AR cells + 2 uM doxorubicin, CellTiter-Glo, 72 h; measured here: viability with 2 uM doxorubicin; at 10 µM; stronger effect = lower value

| SMILES | viability |
| --- | --- |
| Cn1c(=O)[nH]c(=O)c2c1nc(N1CCNCC1)n2CCOc1ccccc1 | 90.6% |
| CCOC(=O)c1cc2n(n1)C(C(F)(F)C(F)(F)F)CC(C)N2 (stereo not given) | 93% |
| Cc1ccccc1-n1c(=O)c2ccccc2n2nnnc12 | 94.1% |
| Cc1cccc(N2C(=O)CC(N3CCN(C(=O)c4ccccc4)CC3)C2=O)c1 (stereo not given) | 83.6% |
| CC(C)Cn1c(=O)c(C2=NS(=O)(=O)c3ccccc3N2)c(O)c2ccccc21 | 99% |
| c1ccc(CNc2ncnc3ccccc23)cc1 | 97.3% |
| O=S1(=O)N=C(Nc2nc3c(s2)CCCC3)c2ccccc21 | 82.7% |
| CCCn1c2ccccc2c2nnc(SCC(=O)Nc3ncccn3)nc21 | 77.4% |
| COc1cc(OC)cc(C(=O)N2c3ccc(F)cc3CCC2C)c1 (stereo not given) | 90.7% |
| CCOC(=O)C(CCc1nnc(N)s1)C(=O)OCC | 95.2% |
| CCOC(=O)N1CCN(c2c(NCCCOC(C)C)c(=O)c2=O)CC1 | 89.8% |
| CN(C)S(=O)(=O)Nc1ccc(Br)cc1F | 88.5% |
| CC(=O)Nc1c(C(=O)C2CC2)oc2ccccc12 | 82.5% |
| O=C(COC(=O)c1cc(-c2ccco2)nc2ccccc12)NCc1ccc2c(c1)OCO2 | 85.5% |
| CCC(=O)c1ccc(OCCN2CCOCC2)cc1 | 92.1% |
| Cc1cc(=O)oc2cc(OCC(=O)OCc3nnc(-c4ccccc4)o3)ccc12 | 91.9% |
| Nn1c(SCC(=O)NC2CCCCC2)nnc1C1CC1 | 103% |
| CCN(C(=O)Cc1c(C(=O)O)[nH]c2ccccc12)c1cc(OC)ccc1OC | 95.3% |
| O=C(NCc1ccco1)c1cnc2n(c1=O)CCS2 | 89.2% |
| O=C1CN(C(=O)COC(=O)c2ccccc2NC(=O)c2ccco2)c2ccccc2N1 | 97.6% |

| SMILES | viability |
| --- | --- |
| CC(=O)Nc1ccc(S(=O)(=O)n2nc(C)cc2C)cc1 | 98.9% |
| CCOC(=O)CSc1nnc(Cn2nnc(-c3ccccc3)n2)n1CC | 92.7% |
| O=C(Nc1ccccc1C(=O)N1CCCCCC1)c1cccc(S(=O)(=O)N2CCOCC2)c1 | 103% |
| Cc1ccc(-c2cc(C(=O)NCc3ccc4c(c3)OCO4)no2)cc1 | 84.9% |
| CCOC(=O)c1cc(C)sc1N1C(=O)C2C3C=CC(C3)C2C1=O (stereo not given) | 92.8% |
| Cc1ccc(-c2nc(CS(=O)CC(=O)NCCN(CC(C)C)CC(C)C)c(C)o2)cc1 (stereo not given) | 83.6% |
| CCN(CC)S(=O)(=O)N1CCC(C(=O)NC2CCCc3ccccc32)CC1 (stereo not given) | 86.2% |
| COc1ccc(OC)c(Nc2cc(-c3ccccc3)nc(N)n2)c1 | 67.1% |
| O=c1ccc(S(=O)(=O)N2CCC(Cc3ccccc3)CC2)c[nH]1 | 86.8% |
| CN(C)S(=O)(=O)c1ccc(Oc2ccc(S(=O)(=O)N(C)C)cc2)cc1 | 94.6% |
| COc1ccc2c(c1OC)C(=O)OC2C1c2c(cc3c(c2OC)OCO3)CCN1C (stereo not given) | 91.6% and 97% |
| c1ccc(-c2cn3c4c(sc3n2)CCCC4)cc1 | 65.2% |
| Oc1ccc2[nH]cnc2c1CN1CCCCC1 | 92.5% |
| CCCCOc1cc(=O)[nH]c(=O)[nH]1 | 93.4% |
| COc1cc(-c2nn3c(-c4cccnc4)nnc3s2)cc(OC)c1OC | 85.8% |
| CCS(=O)(=O)Nc1ccc(C(=O)CC2(O)C(=O)Nc3ccccc32)cc1 (stereo not given) | 97.3% |
| Cn1c(=O)c2[nH]c(NCC3CCCO3)nc2n(-c2ccccc2)c1=O (stereo not given) | 91.5% |
| Cc1cccc(OCCCC(=O)O)c1 | 93.5% |
| Cc1cccc2cc(CN(CC3CCCO3)C(=O)c3cnccn3)c(=O)[nH]c12 (stereo not given) | 87.9% |
| COCCCNC(=O)C(Cc1ccccc1)NS(=O)(=O)c1ccc2c(c1)c(=O)n(C)c(=O)n2C (stereo not given) | 85.9% |

Source: PubChem BioAssay
